Results on 15 compounds are retold here after PubChem BioAssay (NCATS).

Structures are written as SMILES. Where “and” joins values, the source holds several entries; their conditions need not be identical. Equal values may be shown once. Inconclusive results are not listed. A number with no mark means an inactive call. Calls of active or inactive are those of the source. Calls come from the whole dose curve; as a rule, active = well fitted curve in the direction sought with a large enough effect; inconclusive = small, poorly fitted or top-dose-only effect, or another doubt; inactive = no such curve, though single readings can be large or run the other way.
% is set by controls: 0 for no effect and ±100 for the full control effect; potency is the fitted concentration of half-maximal effect.

This assay can be described thus: qHTS Assay for Identifying Gametocytocidal Compounds (AID 743244).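 For max response: actives lower the fluorescent signal which means gametocytes are killed.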 Particulars: P. falciparum 3D7 stage III-V gametocytes, alamarBlue, 72 h; max response: stronger effect = lower value. The method in brief:
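Late gametocytes (III–V), P. falciparum 3D7; 72 h drug, then 24 h alamarBlue; resazurin reduction read by fluorescence.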
`CCC1(c2cccc(O)c2)CCCCN(C)C1` (stereo not given): the max response was 11.4%.

`NC(N)=NC(=O)c1nc(Cl)c(N)nc1N`: the max response is 25%.

Consider `O=C1NCN(c2ccccc2)C12CCN(CCCOc1ccc(F)cc1)CC2`, for which the max response is 0.637%.

Turning to `C[C@@H]1CC[C@H]2[C@@H](C)C(=O)O[C@@H]3O[C@@]4(C)CC[C@@H]1[C@]32OO4`, the Potency was 0.132 µM (active).

In the case of `NCc1cccnc1`, the max response was -3.33%.

Take `COc1cc(C[C@@H](C)N)c(OC)cc1C`: the max response was -6.71%.

For the compound `Cc1nnc2n1-c1sc(CCC(=O)N3CCOCC3)cc1C(c1ccccc1Cl)=NC2`, the max response is -5.44% and -14.1%.

Take `NC(N)=N/N=C/c1c(Cl)cccc1Cl`: the Potency was 3.55 µM (active).

As for `C[C@]12Cc3nonc3C[C@@H]1CC[C@@H]1[C@@H]2CC[C@@]2(C)[C@H]1CC[C@]2(C)O`, the max response was -3.73%.

With `CCCC[N+]1(C)[C@@H]2CC(OC(=O)[C@H](CO)c3ccccc3)C[C@H]1[C@@H]1O[C@@H]12` (stereo not given in full), the max response is 5.95%.

Turning to `CCCCCCCCCCCCCCCC[n+]1ccccc1`, the Potency is 7.08 µM (active).

As for `C[C@]12CC[C@H]3[C@@H](CCC4=CC(=O)CC[C@@H]43)[C@@H]1CC[C@@H]2O`, the max response was -13.9% and -1.26%.

Turning to `Cc1nc2ccccc2c(=O)n1-c1ccccc1Cl`, the max response was 1.05%.

In the case of `CC[C@H]1C[C@H]2[C@@H]3CCC4=CC(=O)CC[C@@H]4[C@H]3CC[C@]2(C)[C@H]1O`, the max response is -17.8%.

Take `CC(C)[N+](C)(CCC(C(N)=O)(c1ccccc1)c1ccccc1)C(C)C`: the max response was 0.0209%.
